We go through 8 compounds from PubChem BioAssay (NCI).

Test systems include SK-MEL-2 melanoma; EKVX NSCLC; SN12C renal; UO-31 renal; TK-10 renal; ACHN renal; CAKI-1 renal; A498 renal; CCRF-CEM leukemia; MOLT-4 leukemia; RPMI-8226 leukemia; OVCAR-8 ovarian; OVCAR-5 ovarian; OVCAR-4 ovarian; SK-OV-3 ovarian; IGROV1 ovarian; OVCAR-3 ovarian; HS 578T breast; NCI/ADR-RES ovarian.
Holding throughout (assay): NCI-60 one-dose screen, 48 h (100 = growth as untreated, 0 = no growth, -100 = all killed)
Common to all, as to conditions: 10 µM unless noted

Compounds without any hit were thinned out: in the full panel of roughly 83,000, 20% have a hit.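 Growth was measured after 48 h exposure to one concentration of compound in 96-well plates. Values under 10 count as active.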 Values without a mark were called inactive. Calls of active or inactive are those of the source.

Turning to `NC(=O)Nc1ccc2ncnc(Nc3ccc(Cl)cc3)c2c1`, the growth in the experiment on SK-MEL-2 melanoma was 127%; in the experiment on EKVX NSCLC, 22.4%; with SN12C renal, 81.9%; in the experiment on UO-31 renal it was 58%; with TK-10 renal, 26.5%; with ACHN renal it was 47.4%. The growth was 40.1% in the experiment with CAKI-1 renal; 43.4% in the experiment on A498 renal; 96% in the experiment on CCRF-CEM leukemia; 71.2% in the experiment on MOLT-4 leukemia; 101% in the experiment on RPMI-8226 leukemia; 89.5% in the experiment with OVCAR-8 ovarian. The growth with OVCAR-5 ovarian is 83.6%; with OVCAR-4 ovarian it was 91.9%; in the experiment on SK-OV-3 ovarian it was 30.2%; in the experiment with IGROV1 ovarian, 61%; with OVCAR-3 ovarian, 74.2%; in the experiment on HS 578T breast, 87.8%. Moreover, the growth in the experiment with NCI/ADR-RES ovarian was 88.7%.
Turning to `CCCCN(C)N=Nc1ccc(C(N)=O)cc1`, the growth was 107% in the experiment on SK-MEL-2 melanoma; 96.2% in the experiment on EKVX NSCLC; 96.7% in the experiment on SN12C renal; 57.1% with UO-31 renal; 111% in the experiment with TK-10 renal; 107% in the experiment on ACHN renal. The growth in the experiment with CAKI-1 renal was 59%; with A498 renal it was 89.7%; in the experiment on CCRF-CEM leukemia it was 110%; in the experiment on MOLT-4 leukemia, 87.7%; in the experiment on RPMI-8226 leukemia, 114%; in the experiment on OVCAR-8 ovarian, 107%. For the same compound, the growth in the experiment with OVCAR-5 ovarian is 99.2%; in the experiment on OVCAR-4 ovarian, 107%; with SK-OV-3 ovarian, 121%; in the experiment with IGROV1 ovarian, 89.1%; with OVCAR-3 ovarian, 103%; in the experiment with HS 578T breast, 101%. The growth in the experiment with NCI/ADR-RES ovarian is 106%.
On to `C[N+]1=C(/C=C/c2ccc(O)c3ncccc23)C(C)(C)c2ccccc21`, for which the growth is 44.9% with SK-MEL-2 melanoma; 58.7% in the experiment with EKVX NSCLC; 42.7% with SN12C renal; 30.6% in the experiment on UO-31 renal; 97.1% with TK-10 renal; 31% with ACHN renal. The growth was 25.7% in the experiment with CAKI-1 renal; 101% in the experiment with A498 renal; 75.8% in the experiment with CCRF-CEM leukemia; 56.1% with MOLT-4 leukemia; 53.6% in the experiment with RPMI-8226 leukemia; 53.7% with OVCAR-8 ovarian. The growth in the experiment on OVCAR-5 ovarian was 52.5%; in the experiment on OVCAR-4 ovarian it was 27.7%; in the experiment on SK-OV-3 ovarian, 23%; in the experiment with IGROV1 ovarian it was 46%; with OVCAR-3 ovarian, 83%; with HS 578T breast it was 49.2%. In the experiment with NCI/ADR-RES ovarian, the growth was 14.6%.
Regarding `CCCCCCN(CCCCCC)c1ccc(/C=C2/SC(=O)NC2=O)c(C)c1`, the growth was 83% with SK-MEL-2 melanoma; 79.1% in the experiment on EKVX NSCLC; 80.7% in the experiment with SN12C renal; 64.1% with UO-31 renal; 108% in the experiment on TK-10 renal; 93.4% in the experiment with ACHN renal. Moreover, the growth in the experiment with CAKI-1 renal was 84.1%; in the experiment with A498 renal, 82.9%; in the experiment on CCRF-CEM leukemia it was 73%; in the experiment with MOLT-4 leukemia, 75.1%; with RPMI-8226 leukemia, 65.5%; with OVCAR-8 ovarian, 80.6%. Moreover, the growth is 109% in the experiment on OVCAR-5 ovarian; 69.6% with OVCAR-4 ovarian; 96.5% in the experiment on SK-OV-3 ovarian; 83.6% in the experiment with IGROV1 ovarian; 86.7% in the experiment on OVCAR-3 ovarian; 86.8% with HS 578T breast. The growth in the experiment on NCI/ADR-RES ovarian is 86.7%.
As for `O=c1ccc(N=Nc2ccc([N+](=O)[O-])cc2)ccc1O`, the growth in the experiment with SK-MEL-2 melanoma is 28.1%; in the experiment with EKVX NSCLC it was 5.14% (active); in the experiment with SN12C renal, 4.86% (active); with UO-31 renal, 17.1%; with TK-10 renal it was 47.9%; with ACHN renal, 16.5%. The growth was 20.2% in the experiment on CAKI-1 renal; 103% with A498 renal; 34.5% in the experiment with CCRF-CEM leukemia; 18.6% with MOLT-4 leukemia; 22.4% with RPMI-8226 leukemia; 9.9% (active) in the experiment on OVCAR-8 ovarian. In addition, the growth was 48.5% with OVCAR-5 ovarian; 29.6% in the experiment with OVCAR-4 ovarian; 78.6% in the experiment with SK-OV-3 ovarian; 21.4% in the experiment with IGROV1 ovarian; 8.96% (active) with OVCAR-3 ovarian; 34.8% with HS 578T breast. For the same compound, in the experiment on NCI/ADR-RES ovarian, the growth is -1.1% (active).
For `C=C(C)[C@@H]1CC[C@]2(N=C=O)CC[C@]3(C)[C@H](CC[C@@H]4[C@@]5(C)Cc6c([nH]c7ccccc67)C(C)(C)[C@@H]5CC[C@]43C)[C@@H]12`, the growth is 108% in the experiment with SK-MEL-2 melanoma; 89% in the experiment on EKVX NSCLC; 72.4% with SN12C renal; 64.8% in the experiment on UO-31 renal; 21.1% with TK-10 renal; 99% in the experiment on ACHN renal. For the same compound, the growth in the experiment with CAKI-1 renal is 69.9%; in the experiment with A498 renal it was 137%; in the experiment with CCRF-CEM leukemia, 67.6%; in the experiment on MOLT-4 leukemia it was 61.4%; in the experiment with RPMI-8226 leukemia, 18.8%; in the experiment on OVCAR-8 ovarian, 70.7%. Also, the growth was 92.9% in the experiment with OVCAR-5 ovarian; 72.7% in the experiment with OVCAR-4 ovarian; 89.4% in the experiment on SK-OV-3 ovarian; 84.3% in the experiment with IGROV1 ovarian; 89.2% in the experiment on OVCAR-3 ovarian; 92% in the experiment on HS 578T breast. Besides, in the experiment on NCI/ADR-RES ovarian, the growth is 83.5%.
Consider `COC(=O)c1ccc2[nH]c(O)c(C(=Nc3ccc(N(C)C(=O)CN4CCN(C)CC4)cc3)c3ccccc3)c2c1`, for which the growth in the experiment on SK-MEL-2 melanoma was -4.99% (active); in the experiment with EKVX NSCLC, 54%; in the experiment with SN12C renal it was 17.6%; in the experiment on UO-31 renal it was 16%; in the experiment on TK-10 renal, 51.6%; in the experiment on ACHN renal, 7.31% (active). The growth is 4.65% (active) in the experiment with CAKI-1 renal; -35.9% (active) in the experiment with A498 renal; 10.7% with CCRF-CEM leukemia; 12.1% in the experiment with MOLT-4 leukemia; -6.02% (active) in the experiment with RPMI-8226 leukemia; 26% in the experiment on OVCAR-8 ovarian. For the same compound, the growth in the experiment on OVCAR-5 ovarian was 57.2%; with OVCAR-4 ovarian it was 34.2%; in the experiment with SK-OV-3 ovarian it was 5.32% (active); with IGROV1 ovarian, 10.2%; with OVCAR-3 ovarian, 50.5%; in the experiment with HS 578T breast it was -18.2% (active). For the same compound, the growth with NCI/ADR-RES ovarian is 83.8%.
For `CCN1C(=O)N(CC)C2Nn3c(s/c(=C4\C(=O)Nc5ccccc54)c3=O)=NC21` (configuration not stated), the growth in the experiment with SK-MEL-2 melanoma was 61.2%; in the experiment with EKVX NSCLC, 83.2%; in the experiment on SN12C renal, 49.8%; in the experiment on UO-31 renal, 54.8%; in the experiment on TK-10 renal it was 13.7%; in the experiment on ACHN renal, 53.7%. The growth was 37.9% in the experiment on CAKI-1 renal; -2.29% (active) in the experiment with A498 renal; 35.9% in the experiment on CCRF-CEM leukemia; 59% with MOLT-4 leukemia; 53.2% in the experiment with RPMI-8226 leukemia; 43.6% with OVCAR-8 ovarian. The growth in the experiment with OVCAR-5 ovarian is 66.4%; in the experiment on OVCAR-4 ovarian, 54.9%; in the experiment with SK-OV-3 ovarian, 75.8%; with IGROV1 ovarian, 52.3%; with OVCAR-3 ovarian, 10.5%; in the experiment with HS 578T breast, 34.7%. For the same compound, in the experiment on NCI/ADR-RES ovarian, the growth is 73%.
